The list is not random: actives were taken first. Their share in the collection is about 3.8%.
rRNA inh HTS: reduced GFP signal of wild-type E. coli, primary screen, bacterial rRNA inhibitor project, GFP/RFP fluorescence, OD600, single point; E. coli WT GFP vs humanized-ribosome RFP mutants, 24 h; active compounds read low; DMSO median 0, no signal -100; actives 1.6% (n = 350,000); GFP signal change (wild-type ribosome), % (test concentration not listed);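 active means significant combined selectivity score with lowered wild-type GFP, culture density cut under 30%, mutant RFP and density less affected; inactive means any of these conditions unmet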
FGF22 binding: binders of human FGF22 protein, primary screen, FGF22 synaptogenesis inhibitor project, biophysical, thermal shift, single point. AID 651658, 2012. recombinant FGF22 thermal shift, SYPRO orange fluorescence; percent of sucrose octasulfate shift, DMSO zero. actives 1.5% (n = 340,000). activity (Tm shift, normalised), % at 9.99 µM;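 active means mean Tm shift, scaled 0 neutral to 100 positive control, at about 1.3% or above, every replicate too, limit read from the data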
Target sequence (Q9HCT0 whole entry, looked up): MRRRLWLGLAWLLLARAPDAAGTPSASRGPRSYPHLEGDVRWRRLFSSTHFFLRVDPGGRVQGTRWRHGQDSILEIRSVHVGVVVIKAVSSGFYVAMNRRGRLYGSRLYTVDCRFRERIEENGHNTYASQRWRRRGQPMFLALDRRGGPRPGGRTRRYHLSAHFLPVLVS
ADAM10 inh: human ADAM10 inhibitors, primary screen, biochemical, QFRET, HTS. recombinant ADAM10, EDANS/DABCYL FRET peptide cleavage, 3 h. inhibition, % at 7 µM. actives 0.62% (n = 370,000). AID 720582, 2013;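 active means inhibition above a per-campaign cutoff equal to the mean of compounds falling between control-based bounds plus 3 SD, cut at about 20% in these data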
KLK7 zymogen act: proKLK7 zymogen activators, primary screen, biochemical, fluorescence intensity; AID 652039, 2013; activation, % at 7 µM; actives 0.9% (n = 370,000); Kallikrein-7 (Homo sapiens), P49862; purified proKLK7, EDANS-DABCYL substrate fluorescence; 100% is mature enzyme control, 0% vehicle;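 active means activation above the mean of all tested compounds plus 3 SD, computed per campaign excluding outliers beyond control limits, cut at about 13% in these data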
Target sequence (P49862 whole entry, looked up): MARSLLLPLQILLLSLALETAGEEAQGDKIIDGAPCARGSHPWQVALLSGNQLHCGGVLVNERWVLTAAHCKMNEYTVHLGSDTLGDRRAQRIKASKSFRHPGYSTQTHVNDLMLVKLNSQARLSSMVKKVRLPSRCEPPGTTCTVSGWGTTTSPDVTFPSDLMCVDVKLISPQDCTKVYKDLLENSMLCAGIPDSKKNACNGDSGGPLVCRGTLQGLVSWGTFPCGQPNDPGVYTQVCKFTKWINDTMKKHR
ADAM17 inh: ADAM17 inhibitors, primary screen, biochemical, QFRET. Disintegrin and metalloproteinase domain-containing protein 17 (Homo sapiens), P78536. recombinant ADAM17, EDANS/DABCYL FRET peptide cleavage. inhibition, % at 6.95 µM. actives 0.83% (n = 370,000). AID 720648, 2013;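 active means inhibition above the mean of compounds lying between control limits plus 3 SD, set per campaign, cut at about 8.5% in these data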
Of the large screens only hits and unclear results are named; the others gave an inactive call.

CN1CCN(c2nc(-c3ccccc3)cc(C(F)(F)F)n2)CC1	none (no result: rRNA inh HTS, FGF22 binding)
Cc1ccc(OCCCC(=O)Nc2ccc(S(N)(=O)=O)cc2)cc1	FGF22 binding 43.4
C#CCOCCOCCOCCNc1nc(N2CCN(C(=O)[C@H](CO)n3cc([C@@H](N)C(C)C)nn3)CC2)nc(N2CCN(C(=O)[C@H](CCCCN)n3cc([C@@H](N)[C@H](C)CC)nn3)CC2)n1	FGF22 binding 43.3
CCC(=O)Nc1ccc2c(c1)OC[C@@H](C)N(CC1CCOCC1)C[C@H](C)[C@H](OC)CN(C)C2=O	none (no result: ADAM10 inh, KLK7 zymogen act, ADAM17 inh)
O=C(NC1CCCCC1)c1cc(S(=O)(=O)N2CCN(c3ccccc3)CC2)ccc1Cl	none
COC(=O)c1cc(NC(C)=O)ccc1N1CCOCC1	FGF22 binding 43.0
Cc1cccc(N2C(=O)CN(Cc3ccccc3)C2=S)c1	rRNA inh HTS -14.5
COc1cccc(NC(=O)COC(=O)C2CCN(S(=O)(=O)c3cccs3)CC2)c1	FGF22 binding 43 (no result: rRNA inh HTS)
COc1ccccc1C1CC(=O)Oc2cc(C)c(Cl)cc21 (stereo unspecified)	rRNA inh HTS -20.9
O=C1N(CN2CCC3(CC2)OCCO3)c2ccccc2C12OCCCO2	none (no result: rRNA inh HTS, FGF22 binding)
CC(C)CC#Cc1cnc2c(c1)C(=O)N([C@H](C)CO)C[C@@H](C)[C@@H](CN(C)Cc1ccccc1C(=O)O)O2	none (no result: ADAM10 inh, KLK7 zymogen act, ADAM17 inh)
CCOc1ccccc1NS(=O)(=O)c1ccc(Br)s1	rRNA inh HTS -21.2
CCc1ccc([C@H]2[C@@H]3C(=O)C[C@@H]4C(=O)N(CC)C(=O)[C@@H]4[C@@H]3CN2S(=O)(=O)c2ccc(C)cc2)cc1	none
CCCCC(=O)N(C)c1c(CC)nc2c(OCCC3CCCCC3)cccn12	none
COc1cc(NC(=S)Nc2ncccc2C)cc(OC)c1OC	rRNA inh HTS -21
COc1ccc(NC(=O)NCc2ccco2)cc1OC	FGF22 binding 43.8
COc1ccc(CN(C)C[C@H]2Oc3ccc(NS(=O)(=O)c4c(C)noc4C)cc3C(=O)N([C@H](C)CO)C[C@H]2C)cc1	none (no result: ADAM10 inh, KLK7 zymogen act, ADAM17 inh)
O=C(N/N=C/c1ccc([N+](=O)[O-])o1)c1cc2ccccc2o1	none
NS(=O)(=O)c1ccc(NC(=O)N2c3ccccc3Sc3ccccc32)cc1	rRNA inh HTS -45
O=C1c2ccccc2C(c2nnnn2Cc2ccccc2)N1Cc1cccs1 (stereo unspecified)	rRNA inh HTS -26
CCOC(=O)c1nc(C)sc1-c1ccnn1S(=O)(=O)c1ccc(C)cc1	rRNA inh HTS -22
S=c1[nH]nc(-c2cc(-c3ccccn3)nc3ccccc23)o1	none
O=C(O)CSc1nnc(Nc2ccccc2)n1-c1ccccc1	FGF22 binding 44
COc1cc(CN2CC(=O)N(c3ccccc3Cl)C2=S)cc(OC)c1OC	rRNA inh HTS -18.1
Cc1cc(C(=O)N/N=C/c2ccc(C)o2)c2ccccc2n1	none (no result: rRNA inh HTS, FGF22 binding)
CN(C)c1ccc(NC(=O)Nc2ccc3c(c2)c(=O)n(C)n3Cc2ccccc2)cc1	none
COc1cc2c(C#N)c(N3CCN(c4ccccc4OC)CC3)nc(N)c2c(N)n1	none (no result: rRNA inh HTS, FGF22 binding)
CCOC(=O)c1nc(C)sc1-c1ccnn1S(=O)(=O)c1ccc(Cl)cc1Cl	rRNA inh HTS -29
COC(=O)C1=CN(Cc2ccc(OC)c(OC)c2)C=C(C(=O)OC)C1c1ccc(F)cc1	none
COc1ccc(S(=O)(=O)N2CCCc3nc(C)c(C)cc32)cc1	rRNA inh HTS -14.7
Cn1c(=O)c2nc(-c3ccccc3)c(-c3ccccc3)nc2n(C)c1=O	rRNA inh HTS -20
O=C(c1cc(COc2ccc(F)cc2Cl)on1)N1CCC(c2ccncc2)CC1	none
COc1ccccc1CNC(=O)C[C@H]1CC[C@H](NC(=O)CC2CC2)[C@@H](CO)O1	none (no result: ADAM10 inh, KLK7 zymogen act, ADAM17 inh)
COc1ccccc1NC(=O)N1[C@@H]2CNC[C@H]1[C@@H]2c1ccc(-c2ccc(C#N)cc2)cc1	none (no result: FGF22 binding, ADAM10 inh, KLK7 zymogen act, ADAM17 inh)
O=C(Nc1cccc(S(=O)(=O)N2CCCCC2)c1)c1ccc(Cl)nc1	rRNA inh HTS -23.8
Cc1ccc(S(=O)(=O)Oc2ccccc2[N+](=O)[O-])cc1	FGF22 binding 43
COCCCn1c(=N)c(C(=O)NCc2ccc3c(c2)OCO3)cc2c(=O)n3ccccc3nc21	none (no result: rRNA inh HTS, FGF22 binding)
CC(=O)c1cnc2scnn2c1=O	FGF22 binding 43.5
Clc1ccccc1-c1nc2nc3ccccc3nc2n1-c1ccc2c(c1)OCO2	rRNA inh HTS -26
COc1ccc(C(=O)Nc2ccc3oc(Cc4ccc(Cl)cc4)nc3c2)cc1OC	rRNA inh HTS -14
Cc1ccc(C(=O)NC(C#N)=C(Cl)Cl)cc1	rRNA inh HTS -27.1
O=C(Nc1ccc2c(c1)CCC2)c1cc(S(=O)(=O)N2CCN(c3ccccc3)CC2)ccc1Cl	ADAM10 inh 21.6 (no result: rRNA inh HTS, FGF22 binding)
Cc1noc(C)c1NC(=O)N(C)C[C@@H]1Oc2c(NS(=O)(=O)c3ccc(Cl)cc3)cccc2C(=O)N([C@H](C)CO)C[C@H]1C	none (no result: ADAM10 inh, KLK7 zymogen act, ADAM17 inh)
NC(=O)[C@@H]1CCCN1Cc1nc(-c2ccc(C(F)(F)F)cc2)no1	FGF22 binding 43.0
Cc1cc(-c2nnc(SCC(=O)c3ccc(F)cc3)o2)no1	FGF22 binding 44
N#C/C(=C\c1ccc(O)c(O)c1)C(=O)N1CCc2ccccc21	none (no result: rRNA inh HTS)
COc1ccc(OCc2cc(C(=O)N3CCN(C4CCCC4)CC3)no2)c(Cl)c1	rRNA inh HTS -29
COc1ccc(-c2cc(C(=O)N(C)Cc3nc4ccccc4c(=O)[nH]3)c3ccccc3n2)cc1OC	FGF22 binding 44.4
CCCCCC(=O)N1C[C@@H](O)[C@H](n2cc(-c3ccc(F)cc3)nn2)C[C@@H]1c1ccc(Cl)cc1	none
Cc1cccc(OCC(=O)Nc2ccc(C(=O)NCC(C)C)cc2)c1	FGF22 binding 44 (no result: rRNA inh HTS)
N#Cc1sc2nc(N3CCCCC3)c3c(c2c1N)CCCC3	none (no result: rRNA inh HTS, FGF22 binding)
C=CCNC(=S)N1CCc2c([nH]c3ccccc23)C1C (stereo unspecified)	rRNA inh HTS -33.4
C/C(=N\NC(=O)c1cccc(N/N=C(\C)c2cc(O)ccc2O)c1)c1cc(O)ccc1O	FGF22 binding 43
O=C(NCc1cccc(Cl)c1)c1ccc2c(c1)SC1=NS(=O)(=O)CCN12	none
Cc1ccc(CN(C(=O)Cn2nnc3ccccc32)C(C(=O)NCc2ccco2)c2ccc(C)o2)cc1 (stereo unspecified)	none (no result: rRNA inh HTS, FGF22 binding)
CCOC(=O)c1cnc(-c2ccccc2)nc1N1CC(C)OC(C)C1 (stereo unspecified)	FGF22 binding 43.3
Cc1cccc(NC(=O)CC2C(=O)NCCN2C(=O)Nc2ccc(Cl)cc2)c1 (stereo unspecified)	rRNA inh HTS -32
CC(C)NC(=O)N1C[C@@H]2[C@H](c3ccccc31)[C@@H](CO)N2C(=O)c1ccccn1	none (no result: ADAM10 inh, KLK7 zymogen act, ADAM17 inh)

Screening data (PubChem)
